Values joined by “and” are separate entries in the source; they are usually repeats but may differ in a detail not shown here. Equal values may be shown once. Screen size: about 5,500 compounds; about 2,000 (36%) were called active. Not shown: some 18% with an inconclusive outcome. Cut-off read from the data, not from the text of the source: active = normalized growth mostly below about 0.91 (no sharp cut-off); inconclusive = no clear call, values can overlap the other calls; inactive = mostly above about 0.92. The list shows a part of the results.
Test: chemical genetic growth profiling, strain panel (AID 1159580);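 note: tested at 20 µM; growth read once vehicle control cultures reached saturation at 30 °C; 1 = growth at the plate median or of vehicle wells; lower values mean less growth of the strain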
Details: S. cerevisiae deletion strains, growth OD

Measured: normalized growth

O=c1oc2c(O)c(O)cc3c(=O)oc4c(O)c(O)cc1c4c23
0.41 (active) and 0.994 (inactive): locus YHR030C, strain SLT2, stronger effect = lower value
0.28 (active) and 0.983 (inactive): locus YJL095W, strain BCK1, stronger effect = lower value
active: locus YAL013W, strain DEP1, stronger effect = lower value 0.55 | locus YAL021C, strain ccr4, stronger effect = lower value 0.352 | locus YAL026C, strain drs2, stronger effect = lower value 0.545 | locus YAL030W, strain snc1, stronger effect = lower value 0.817 | locus YBL061C, strain skt5, stronger effect = lower value 0.591 | locus YBR009C, strain hhf1, stronger effect = lower value 0.754 | locus YBR023C, strain chs3, stronger effect = lower value 0.533 | locus YBR229C, strain ROT2, stronger effect = lower value 0.903 | locus YBR231C, strain swc5, stronger effect = lower value 0.53 | locus YBR279W, strain paf1, stronger effect = lower value 0.699 | locus YCL011C, strain gbp2, stronger effect = lower value 0.745 | locus YCL016C, strain dcc1, stronger effect = lower value 0.722 | locus YCL029C, strain bik1, stronger effect = lower value 0.502 | locus YCL061C, strain MRC1, stronger effect = lower value 0.84 | locus YCL069W, strain vba3, stronger effect = lower value 0.855 | locus YCR088W, strain abp1, stronger effect = lower value 0.895 | locus YDL035C, strain GPR1, stronger effect = lower value 0.681 | locus YDL040C, strain nat1, stronger effect = lower value 0.868 | locus YDL074C, strain BRE1, stronger effect = lower value 0.541 | locus YDL101C, strain DUN1, stronger effect = lower value 0.598 | locus YDL185W, strain tfp1, stronger effect = lower value 0.835 | locus YDL192W, strain arf1, stronger effect = lower value 0.558 | locus YDR069C, strain doa4, stronger effect = lower value 0.521 | locus YDR101C, strain arx1, stronger effect = lower value 0.749 | locus YDR137W, strain rgp1, stronger effect = lower value 0.496 | locus YDR150W, strain NUM1, stronger effect = lower value 0.778 | locus YDR159W, strain sac3, stronger effect = lower value 0.738 | locus YDR162C, strain NBP2, stronger effect = lower value 0.661 | locus YDR297W, strain sur2, stronger effect = lower value 0.746 | locus YDR318W, strain mcm21, stronger effect = lower value 0.651 | locus YDR334W, strain swr1, stronger effect = lower value 0.574 | locus YDR335W, strain msn5, stronger effect = lower value 0.784 | locus YDR388W, stronger effect = lower value 0.538 | locus YDR392W, strain spt3, stronger effect = lower value 0.695 | locus YDR502C, strain sam2, stronger effect = lower value 0.561 | locus YEL003W, strain gim4, stronger effect = lower value 0.697 | locus YEL037C, strain rad23, stronger effect = lower value 0.767 | locus YEL061C, strain CIN8, stronger effect = lower value 0.753 | locus YER015W, strain faa2, stronger effect = lower value 0.583 | locus YER016W, strain bim1, stronger effect = lower value 0.818 | locus YER111C, strain swi4, stronger effect = lower value 0.436 | locus YER155C, strain BEM2 (second series), stronger effect = lower value 0.745 | locus YER155C, strain BEM2, stronger effect = lower value 0.74 | locus YER167W, strain BCK2, stronger effect = lower value 0.799 | locus YFR010W, strain ubp6, stronger effect = lower value 0.713 | locus YGL086W, strain mad1, stronger effect = lower value 0.583 | locus YGL167C, strain pmr1, stronger effect = lower value 0.653 | locus YGL173C, strain kem1, stronger effect = lower value 0.417 | locus YGL248W, strain PDE1, stronger effect = lower value 0.649 | locus YGL253W, strain hxk2, stronger effect = lower value 0.768 | locus YGR078C, strain PAC10, stronger effect = lower value 0.616 | locus YGR135W, strain pre9, stronger effect = lower value 0.559 | locus YGR252W, strain gcn5, stronger effect = lower value 0.588 | locus YHR013C, strain ard1, stronger effect = lower value 0.563 | locus YHR027C, strain rpn1, stronger effect = lower value 0.539 | locus YHR079C, strain IRE1 (second series), stronger effect = lower value 0.824 | locus YHR129C, strain ARP1, stronger effect = lower value 0.603 | locus YHR142W, strain chs7, stronger effect = lower value 0.563 | locus YHR200W, strain rpn10, stronger effect = lower value 0.712 | locus YIL066C, strain RNR3, stronger effect = lower value 0.669 | locus YIL073C, strain SPO22, stronger effect = lower value 0.546 | locus YIR030C, strain dcg1, stronger effect = lower value 0.776 | locus YJL092W, strain hpr5, stronger effect = lower value 0.861 | locus YJL095W, strain BCK1 (second series), stronger effect = lower value 0.675 | locus YJL134W, strain LCB3, stronger effect = lower value 0.823 | locus YJL154C, strain vps35, stronger effect = lower value 0.864 | locus YJL164C, strain tpk1, stronger effect = lower value 0.679 | locus YJL166W, strain qcr8, stronger effect = lower value 0.73 | locus YJL168C, strain set2, stronger effect = lower value 0.898 | locus YJL187C, strain SWE1 (second series), stronger effect = lower value 0.493 | locus YJL187C, strain SWE1, stronger effect = lower value 0.742 | locus YJR043C, strain POL32, stronger effect = lower value 0.596
inactive: locus YBR021W, strain FUR4, stronger effect = lower value 0.907 | locus YBR171W, strain sec66, stronger effect = lower value 0.938 | locus YDL005C, strain med2, stronger effect = lower value 0.986 | locus YDR001C, strain nth1, stronger effect = lower value 0.96 | locus YDR195W, strain ref2 0.876 | locus YEL061C, strain CIN8 (second series), stronger effect = lower value 0.917 | locus YER110C, stronger effect = lower value 0.971 | locus YGL078C, strain dbp3, stronger effect = lower value 0.976 | locus YGL227W, strain vid30, stronger effect = lower value 1 | locus YGL240W, strain doc1, stronger effect = lower value 0.923 | locus YHR079C, strain IRE1, stronger effect = lower value 0.978 | locus YHR094C, strain hxt1, stronger effect = lower value 0.964 | locus YIL125W, strain kgd1, stronger effect = lower value 0.956 | locus YJL115W, strain asf1, stronger effect = lower value 0.912 | locus YJL129C, strain trk1, stronger effect = lower value 0.898 | locus YJR066W, strain TOR1, stronger effect = lower value 0.974
